Source: PubChem BioAssay

Tested on: not listed separately
Experiment: JC-1 mitochondrial potential readout, lung cancer cells – cell-based, A549, JC-1 fluorescence, basal, 24 h, 100 nL, profiling panel (AID 1138);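 also: A549 lung adenocarcinoma cells under basal conditions with no added stimulus; test concentration not given here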
Settings: higher = more signal

SMILES | z-score
COCCOC(=O)N1C(=O)[C@@]2(c3cc(C#CC4(O)CCCCCC4)ccc31)[C@H](c1ccc(O)cc1)N1[C@H](c3ccccc3)[C@H](c3ccccc3)OC(=O)[C@H]1[C@@H]2C(=O)Nc1nc2ccccc2s1 | -1.85
Cc1ccc(S[C@]2(C(=O)NC(C)C)CC(=O)N(Cc3ccccc3Cl)[C@@H]2c2ccc(CO)cc2I)cc1 | 0.905
COc1ccc(CCNC(=O)[C@@]2(Sc3ccc(C)cc3)CC(=O)N(C3CCCCC3)[C@@H]2c2ccc(CO)cc2I)cc1 | -0.0279
COCCOC(=O)N1C(=O)[C@@]2(c3cc(C#Cc4ccc(OC)cc4)ccc31)[C@H](c1ccccc1OCCO)N1[C@H](c3ccccc3)[C@H](c3ccccc3)OC(=O)[C@H]1[C@@H]2C(=O)N1CCN(c2ncccn2)CC1 | -1.18
NC(=O)[C@@H]1[C@H]2C(=O)O[C@H](c3ccccc3)[C@H](c3ccccc3)N2[C@H](c2ccc(O)cc2)[C@@]12C(=O)Nc1ccc(C#CC3(O)CCCCCC3)cc12 | -1.06
CC(=O)N1Cc2ccccc2C[C@@]2(COC(c3ccc(OCCCO)cc3)=N2)C1=O | -0.956

Tested on: Lefty1
Experiment: Lefty1 protein binding to printed compounds – biochemical, small-molecule microarray, 635/667 nm fluorescence, primary screen (AID 1139)
Settings: fluorescence 635/667, higher = more signal

SMILES | composite z-score
O=C1O[C@H](c2ccccc2)[C@H](c2ccccc2)N2[C@H]1[C@@H](C(=O)Nc1nc3ccccc3s1)[C@]1(C(=O)Nc3ccc(C#CCCO)cc31)[C@H]2c1ccc(OCCO)cc1 | 1.16
C=CCOC(=O)[C@H]1[C@@H]2C(=O)O[C@@H](c3ccccc3)[C@@H](c3ccccc3)N2[C@@H](c2ccc(OCCOC(=O)[C@@H]3C[C@@H]4C(=O)N[C@@H](CCCC[N+](C)(C)C)C(=O)N4[C@@H]3c3ccc(O)cc3)cc2)[C@]12C(=O)Nc1ccccc12 | 1.18
COCCCN1C(=O)[C@@]2(Cc3ccccc31)c1ccccc1C(=O)N(Cc1ccccc1C(F)(F)F)[C@H]2c1ccc(CO)cc1 | 0.469
COc1cc2c(cc1OC)CN(C(=O)[C@@H]1[C@H]3C(=O)O[C@H](c4ccccc4)[C@H](c4ccccc4)N3[C@H](c3ccc(O)cc3)[C@@]13C(=O)Nc1ccc(C#CC4(O)CCCCCC4)cc13)CC2 | 0.999
COCCOC(=O)N1C(=O)[C@@]2(c3ccccc31)[C@H](c1ccccc1OCCO)N1[C@H](c3ccccc3)[C@H](c3ccccc3)OC(=O)[C@H]1[C@@H]2C(=O)Nc1nc2ccccc2s1 | 1.34
C=C[C@H](COC(C)=O)N(C(=O)OC(C)(C)C)S(=O)(=O)c1ccc(Br)cc1 | 0.65
COc1cc(CO)cc(I)c1O[C@H]1C=C(C(=O)NCCO)C[C@@H](N(CCN2CCOCC2)C(=O)C2CCOC2)[C@@H]1O (stereo partly specified) | 0.792
COC(=O)[C@@]1(Cc2ccc(F)cc2)[C@H]2c3cc(C(=O)N4CCCC4)n(Cc4ccc(C)o4)c3C[C@H]2CN1C(=O)c1ccccc1 | 0.181
C=CCN1C(=O)[C@]2(O[C@H](CCO)[C@@H]([Si](C)(C)c3ccc(OC)cc3)[C@@H]2C)c2cc(N3C(=O)c4cccc5cccc3c45)ccc21 | 0.777
C=CCN1C(=O)[C@]2(O[C@H](CCO)[C@@H]([Si](C)(C)c3ccc(OC)cc3)[C@@H]2C)c2cc(N3CCCCC3=O)ccc21 | 1.52
CN1C(=O)C2C=CC(C(O)c3ccc(-c4ccccc4)s3)N(N(c3ccccc3)c3ccccc3)C2C1=O (stereo unspecified) | -0.119
COc1cc(OC)c(C(O)C2C=CC3C(=O)NC(=O)C3N2Nc2ccc(Cl)cc2Cl)cc1Br (stereo unspecified) | 0.0498
CCOC(=O)C[C@H]1[C@H](OC(=O)c2cc3ccccc3oc2=O)[C@@H](NC(=O)Cc2ccc(OC)cc2)c2cc(OCCCO)ccc2N1C(=O)c1ccccc1 | 0.248
COc1ccc(C(O)C2C=CC3C(=O)N(c4ccccc4)C(=O)C3N2Nc2ccccc2F)cc1OCc1ccccc1 (stereo unspecified) | -0.454
CN1C(=O)C2C=CC(C(O)Cc3ccccc3)N(Nc3ccccc3)C2C1=O (stereo unspecified) | -0.0697
O=C1O[C@H](c2ccccc2)[C@H](c2ccccc2)N2[C@H]1[C@@H](C(=O)Nc1nc3ccccc3s1)[C@]1(C(=O)Nc3ccc(C#CC4(O)CCCCCC4)cc31)[C@H]2c1ccc(OCCO)cc1 | 1.05
C[N+](C)(C)CCCC[C@@H]1NC(=O)[C@@H]2C[C@H](C(=O)NCCCCCN)[C@H](c3cccc(OCCO)c3)N2C1=O | 0.161
CCCCCCC#C[Si](O[C@H](c1ccccc1)c1cn([C@H](CO)Cc2ccccc2)nn1)(C(C)C)C(C)C | 0.65

SMILES | composite z-score
COC(=O)[C@@]1(Cc2ccc(F)cc2)[C@@H]2[C@@H](CC(=O)[C@H]2CC(=O)C(=O)N(C)C)CN1C(=O)c1ccccc1 | -0.198
C#CCN(CC=C(C)C)[C@H](CO)c1ccccc1 | -0.0431
CCc1oc(CC[C@@H](CO)NC(=O)NCCn2cc(C3(O)CCCCC3)nn2)c(C(=O)OC)c1C(=O)OC | 1.63
C#CCN(Cc1ccccc1Br)C(/C=C/c1ccccc1)CO (stereo unspecified) | 0.0437
C#CCNC(=O)[C@H](Cc1ccccc1)NC(=O)CCC(=O)O | -0.804
C[C@@]1([C@@H](NC(=O)c2ccccc2)c2ccc(-c3ccccc3)cc2)C[C@H]1C1CCCCC1 | -0.848
CC(C)C(=C=CC[C@@H](O)c1ccccc1OCCO)CCO | 0.352
O=C(c1ccccc1)N1Cc2ccccc2[C@@H]2OC(c3ccc(OCCCO)cc3)=N[C@]2(Cc2ccccc2)C1=O | 0.838
CC(C)C(CO)N1C(=O)[C@@H]2[C@H]3C(=O)OCC=C[C@H]3OC23C=CCN(C(C)C)C(=O)[C@@H]13 (stereo partly specified) | 0.433
CN(C)C(=O)[C@@]1(Cc2ccccc2)N=C(c2ccc(OCCCO)cc2)O[C@H]1c1ccccc1N=[N+]=[N-] | 0.623
C=C/C=C/[C@H]1C(=C)CN([C@@H](Cc2ccccc2)C(=O)OC)[C@@H]1[C@H](O)Cc1ccccc1 | -0.426
COCCOC(=O)N1C(=O)[C@@]2(c3cc(C#CC4(O)CCCCCC4)ccc31)[C@H](c1ccc(O)cc1)N1[C@H](c3ccccc3)[C@H](c3ccccc3)OC(=O)[C@H]1[C@@H]2C(=O)Nc1nc2ccccc2s1 | 0.562
Cc1ccc(S[C@]2(C(=O)NC(C)C)CC(=O)N(Cc3ccccc3Cl)[C@@H]2c2ccc(CO)cc2I)cc1 | -0.658
COc1ccc(CCNC(=O)[C@@]2(Sc3ccc(C)cc3)CC(=O)N(C3CCCCC3)[C@@H]2c2ccc(CO)cc2I)cc1 | 0.569
COCCOC(=O)N1C(=O)[C@@]2(c3cc(C#Cc4ccc(OC)cc4)ccc31)[C@H](c1ccccc1OCCO)N1[C@H](c3ccccc3)[C@H](c3ccccc3)OC(=O)[C@H]1[C@@H]2C(=O)N1CCN(c2ncccn2)CC1 | 0.361
NC(=O)[C@@H]1[C@H]2C(=O)O[C@H](c3ccccc3)[C@H](c3ccccc3)N2[C@H](c2ccc(O)cc2)[C@@]12C(=O)Nc1ccc(C#CC3(O)CCCCCC3)cc12 | -0.502
CC(=O)N1Cc2ccccc2C[C@@]2(COC(c3ccc(OCCCO)cc3)=N2)C1=O | 0.0786
